This is one part of a sample in which hits are shown more often than they occur.
AMPAR-TARP mod – modulates AMPAR-stargazin complexes; O88602+P19491; HEK293 GluA2+stargazin, membrane potential dye (FDSS), glutamate EC50; hits were called plate by plate, in both directions; calls only at 30 µM; 3.5% of 40,000 active;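 active = any of four per-well response measures lying three or more SD from its plate-wide compound average, in either direction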
Target sequence (O88602 whole entry, looked up): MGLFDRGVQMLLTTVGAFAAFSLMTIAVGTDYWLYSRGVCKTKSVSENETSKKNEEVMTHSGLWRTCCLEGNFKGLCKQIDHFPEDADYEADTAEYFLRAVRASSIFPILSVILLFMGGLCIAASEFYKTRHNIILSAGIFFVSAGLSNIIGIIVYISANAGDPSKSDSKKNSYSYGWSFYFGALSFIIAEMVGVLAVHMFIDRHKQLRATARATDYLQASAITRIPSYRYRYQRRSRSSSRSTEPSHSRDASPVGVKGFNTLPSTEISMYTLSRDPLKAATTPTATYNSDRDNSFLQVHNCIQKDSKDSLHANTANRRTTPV
Target sequence (P19491 whole entry, looked up): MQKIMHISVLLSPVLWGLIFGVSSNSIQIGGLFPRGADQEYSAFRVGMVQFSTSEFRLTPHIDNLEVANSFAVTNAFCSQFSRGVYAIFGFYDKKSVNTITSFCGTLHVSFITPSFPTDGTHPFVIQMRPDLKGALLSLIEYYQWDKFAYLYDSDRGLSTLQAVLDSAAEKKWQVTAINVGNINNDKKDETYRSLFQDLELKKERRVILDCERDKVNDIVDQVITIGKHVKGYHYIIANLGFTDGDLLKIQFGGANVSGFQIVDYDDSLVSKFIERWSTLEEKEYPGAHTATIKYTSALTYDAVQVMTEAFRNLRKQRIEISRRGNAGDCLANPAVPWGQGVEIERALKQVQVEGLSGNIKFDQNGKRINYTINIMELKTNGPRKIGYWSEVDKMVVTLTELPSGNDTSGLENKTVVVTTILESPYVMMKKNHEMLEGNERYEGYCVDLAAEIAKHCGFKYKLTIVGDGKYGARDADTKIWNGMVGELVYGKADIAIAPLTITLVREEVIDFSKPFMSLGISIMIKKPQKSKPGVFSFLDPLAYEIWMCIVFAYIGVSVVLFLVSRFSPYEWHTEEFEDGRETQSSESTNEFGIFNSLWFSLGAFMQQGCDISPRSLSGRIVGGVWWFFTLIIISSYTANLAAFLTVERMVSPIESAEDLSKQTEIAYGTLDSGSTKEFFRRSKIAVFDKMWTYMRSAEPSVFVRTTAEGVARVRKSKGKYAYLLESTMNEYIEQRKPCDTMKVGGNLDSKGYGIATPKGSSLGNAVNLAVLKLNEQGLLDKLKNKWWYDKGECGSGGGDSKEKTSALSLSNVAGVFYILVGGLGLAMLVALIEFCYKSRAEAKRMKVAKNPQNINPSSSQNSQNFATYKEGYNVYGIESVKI
GIRK2 activator – Activators of human GIRK2-containing channels; AID 1259324; P48051; activation (% efficacy), % for hits at 37.5 µM; HEK293 GIRK2/NPY4 cells, thallium flux fluorescence; 34,000 tested, under 10 active;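 active = primary screen hit, no activity in plain HEK293 cells, and in GIRK2-only cells above 5% efficacy rising with concentration; inactive = the rest, including fluorescent compounds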;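 also: efficacy is normalized control-subtracted fluorescence 15 s after thallium addition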
* marks the source's active call; other numbers are inactive results; i = inactive; . = not tested or not shown; + = active, no number.

SMILES	AMPAR-TARP mod	GIRK2 activator
CCCNC(=O)C(=O)NCC1CCN(C(C)C)CC1	i	i
COc1ccc(C2(CNS(C)(=O)=O)CCCC2)cc1	i	i
O=C(Cc1cccs1)N1CCN(c2ccc(-c3ccccn3)nn2)CC1	+	i
CCSc1ccccc1C(=O)Nc1ccc2c(c1)CCCN2S(=O)(=O)CC	i	i
COc1ccc(C2(CNC(=O)c3ccc(Cl)c(Cl)c3)CCOCC2)cc1	+	.
O=C(Nc1cccc([N+](=O)[O-])c1)c1ccc(=O)n(Cc2ccccc2F)c1	+	i
COc1cc([N+](=O)[O-])cc2sc(NC(=O)CCCS(=O)(=O)c3ccccc3)nc12	+	i
Cc1nnsc1C(=O)Nc1cc(-c2cccs2)nn1CCO	i	i
CCCn1c(=O)c2c(nc3n(-c4cc(OC)ccc4OC)c(-c4ccccc4)cn23)n(C)c1=O	+	.
CN1CCOc2ccc(NS(=O)(=O)c3ccccc3)cc2C1=O	+	.
O=c1oc(-c2cccnc2)nc2ccc(Br)cc12	i	i
CCOCCCNS(=O)(=O)c1cc(Cl)c(C)cc1OC	+	.
CCOc1ccc(S(=O)(=O)NCC(O)(c2cccs2)C2CC2)cc1F (centres undefined)	i	i
COc1cn(CC(=O)NCc2ccccc2)c(CSc2nc(C)cc(C)n2)cc1=O	i	i
O=C(Nc1ccc(F)c(F)c1)c1n[nH]c2ccccc12	+	.
CCCCn1c(SCc2nc(-c3cc(OC)cc(OC)c3)no2)nc2ccsc2c1=O	i	i
CC(c1ccccc1)n1c(C2CC(=O)N(Cc3ccccc3)C2)nc2ccccc21 (centres undefined)	+	.
Cc1ccc2nc3c(cc(C(=O)NC4CCCCC4)n3Cc3ccccc3)c(=O)n2c1	i	i
COc1cc(/C=C2\SC(=S)N(c3cccc(C)c3C)C2=O)cc(OC)c1OC	+	.
CC(C(=O)Nc1nc2ccc(S(C)(=O)=O)cc2s1)N1C(=O)c2ccccc2S1(=O)=O (centres undefined)	i	.
COc1ccc(-c2cc(OCC(=O)Nc3ccc(OC)cc3OC)c3ccccc3n2)cc1	i	i
COc1ccc(CNC(=O)C(=O)Nc2c3c(nn2C(C)(C)C)CSC3)cc1	i	i
CC(C)(C)N1CC(c2nc3ccccc3n2CCOc2ccc(Cl)cc2)CC1=O (centres undefined)	i	.
CCCCCNC(=O)CCCOc1ccc(C)cc1C	+	i
Cc1ccc(-c2c(C)nn3c(NCCN4CCOCC4)cc(C)nc23)cc1	i	i
SMILES	AMPAR-TARP mod	GIRK2 activator
CCOC(CNC(=O)C(=O)Nc1ccc(N2CCCCS2(=O)=O)cc1)OCC	+	.
CCN1CCCc2cc(CCNC(=O)c3cc(OC)c(OC)c(OC)c3)ccc21	i	.
COc1ccc(CCS(=O)(=O)NCC2CCN(C3CCCC3)CC2)cc1	+	i
O=C(Nc1ccccc1)N1CCC2(CC1)NC(=O)N(CCc1ccccc1)C2=O	i	i
CC(=O)N1CCN(C(=O)Cc2cc(-c3ccc4c(c3)OCO4)on2)CC1	i	i
Cc1nc2ccc(NC(=O)c3cccc(S(=O)(=O)C(C)C)c3)cc2s1	i	i
CCOc1ccccc1-n1nnnc1SCC(=O)Nc1ccc(Cl)cc1Cl	i	i
COc1ccccc1CCNC(=O)CC1CCCCN1S(=O)(=O)c1ccc(Cl)cc1 (centres undefined)	+	.
O=C(Nc1nc(-c2ccco2)cs1)c1csc(-c2cnccn2)n1	i	i
O=C(Nc1nc(-c2ccc(Cl)c(Cl)c2)cs1)c1ccno1	i	.
O=S(=O)(c1ccc(F)cc1)N1N=C(c2ccc(F)cc2)CC1c1ccc2nccnc2c1 (centres undefined)	i	.
O=C(Nc1nc2ncccc2cc1-c1ccccc1)C1CCCC1	i	i
CC(C)c1cccc(C(C)C)c1NC(=O)c1ccc(O)cc1	i	.
CCC(=O)Nc1sc(SCC(N)=O)nc1-c1ccccc1	i	i
COCCn1c(=NC(=O)CS(=O)(=O)c2ccc(OC)cc2)sc2cc(F)cc(F)c21	i	i
O=C(CCc1csc(NC(=O)c2ccc[nH]c2=O)n1)NCc1ccc2c(c1)OCO2	i	i
Cc1c(NC(=S)NC(=O)c2ccccc2Cl)c(=O)n(-c2ccccc2)n1C	i	i
CC(C)(C)n1nc2c(c1-n1cccc1)CN(C(=O)c1cccs1)C2	i	i
O=C(c1ccc(Br)o1)N1CCC(Cn2cnc3ccccc32)CC1	+	i
COc1ccc(Cl)cc1C(=O)Nc1nnc(-c2ccnn2C(C)C)o1	+	i
CCCN1C(=O)NC2(CCN(S(=O)(=O)c3cc(C(C)(C)C)ccc3OC)CC2)C1=O	i	i
COc1ccc(S(=O)(=O)CCC(=O)Nc2nc3cc(OC)c(OC)cc3s2)cc1	i	i
Cc1cccc(C)c1NC(=O)COc1ccc2c(C)cc(=O)oc2c1C	i	.
COc1ccc(CC(=O)NCC2CCN(C3CCCC3)CC2)cc1	.	i
O=C(Nc1ccc(F)cc1)N1CCC2(CC1)NC(=O)N(Cc1ccc(Cl)cc1)C2=O	.	i
SMILES	AMPAR-TARP mod	GIRK2 activator
CC(=O)N1CCc2c(sc(NC(=O)c3cc(C)n(C)n3)c2-c2nc3ccccc3s2)C1	+	i
COc1ccc(Cl)cc1S(=O)(=O)Cc1nc(-c2cccc(C(F)(F)F)c2)no1	i	i
COc1ccc(NC(=O)Cc2ccc(SC)cc2)cc1	i	.
CN(C)CCN(C(=O)CCCS(=O)(=O)c1ccc(F)cc1)c1nc2ccc([N+](=O)[O-])cc2s1	+	.
COC(=O)c1ccc(C(=O)Nc2sc3c(c2-c2nc4ccccc4s2)CCN(C(C)=O)C3)cc1	i	.
COC(=O)c1cccc(NS(=O)(=O)c2ccc(F)cc2)c1C	i	.
O=C(c1ccccc1)N1N=C(c2ccc(F)cc2)CC1c1ccc2nccnc2c1 (centres undefined)	.	i
O=C(Nc1ccc2scnc2c1)c1ccc(S(=O)(=O)N2CCc3ccccc3C2)cc1	i	i
O=C(Nc1ccc2c(c1)CN(C(=O)c1cccs1)CC2)c1ccc2nsnc2c1	i	i
O=C(c1cc2ccccc2o1)N(C(=O)N1CCCCC1)c1ccc(Cl)cc1	i	.
COC(=O)c1cccc(NC(=O)c2nnn(-c3ccccc3F)c2C)c1	+	i
O=C(CSc1nc(-c2ccccc2)nc2c1CCCC2)N1CCOCC1	+	.
COc1cccc(-c2nnc3ccc(OCCNC(=O)Nc4cccc(C)c4)nn23)c1	i	i
CC(c1ccccc1)n1c(N2CCCC2)nc2c1c(=O)n(C)c(=O)n2C (centres undefined)	i	i
COc1ccc(NC(=O)Cn2ccc3ccn(Cc4cccc(C)c4)c3c2=O)cc1OC	.	i
CC1CC(C)CN(S(=O)(=O)c2c(F)cccc2F)C1 (centres undefined)	+	.
COc1cccc(C(=O)Nc2nnc(-c3ccc(Br)s3)o2)c1	i	i
COc1ccccc1C(=O)N(CCc1cccs1)c1nc2ccc(S(C)(=O)=O)cc2s1	+	i
CC(C)(C)n1ncc2c(=O)n(NC(=O)c3cc(Br)ccc3Cl)cnc21	+	i
O=C(CCSc1ccc(Cl)cc1)Nc1nnc(Cc2cccs2)o1	.	i
